The values below come from PubChem BioAssay (NCI).

Compounds without any hit were thinned out: in the full panel of roughly 83,000, 20% have a hit.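 Cell lines were cultured in 96-well plates, exposed to a single compound concentration, and assessed for percent growth 48 hours later.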 Active and inactive are the calls of the source. The calls were made as follows: active = growth percent below 10; inactive = the rest.

The first assay concerns MDA-MB-231 breast. In words: NCI-60 one-dose screen, 48 h (100 = growth as untreated, 0 = no growth, -100 = all killed). The following applies: 10 µM unless noted.
`NC1=NC(c2cccc(Br)c2)c2sc3ccc(Cl)cc3c2N1` (centres undefined): the growth is 88.4% (inactive).

For `CCCCn1c(-c2ccc(-c3nc(-c4ccc(Cl)cc4)no3)cc2)nc(-c2ccccc2)c1-c1ccccc1`, the growth is 79.9% (inactive).

For `CCc1ccccc1-n1c(N)c(C#N)c(-c2ccc(Cl)cc2)c(C#N)c1=O`, the growth was 94.8% (inactive).

On to `Cc1ccc(/C=N\NC(=O)c2[nH]c3ccc(F)cc3c2-c2ccccc2)cc1`, for which the growth is 36.5% (inactive).

Take `COc1ccc(/C=C/c2c(C(=O)/C=C/c3ccc(C(F)(F)F)cc3)c(C)nc3ccccc23)cc1`: the growth is -20.2% (active).

For the compound `Cc1c(C(=O)/C=C/Nc2c(Cl)cc(S(N)(=O)=O)cc2Cl)sc2nc3ccccc3n12`, the growth was 102% (inactive).

With `CC(=O)N1N=C(c2ccc(Nc3nc(Nc4ccc(F)cc4)nc(Nc4ccc(Cl)cc4)n3)cc2)CC1c1ccc(Cl)cc1` (centres undefined), the growth was 76.2% (inactive).

With `COc1ccccc1/C=C1\Oc2cc(OCCN3CCC(Cc4ccccc4)CC3)ccc2C1=O`, the growth was 90.3% (inactive).

As for `Cc1nc2ccccc2c(/C=C/c2ccccc2)c1C(=O)/C=C/c1ccc(C(F)(F)F)cc1`, the growth was -43.7% (active).

As for `Cc1[nH]c(C(=O)Nc2ccc(C(=O)N3CCNCC3)cc2OC(C)C)c(Cl)c1Cl`, the growth was 22.9% (inactive).

`CN1C(=O)N(C)C2Nn3c(s/c(=C\c4ccccc4)c3=O)=NC21` (centres undefined): the growth is 98.1% (inactive).

`COc1ccc([C@H]2c3cc(OC)c(OC)cc3C=C(C=O)C2CO)cc1OC` (some centres undefined): the growth is 70.2% (inactive).

In the case of `O=c1n(Cc2ccc3ccccc3c2)ccn1Cc1ccc2ccccc2c1`, the growth was 91.4% (inactive).

Take `N/C(=N\c1nc2ccccc2s1)NC(=O)Nc1cccc2ccccc12`: the growth was 52% (inactive).

Regarding `O=C(N=c1oc2ccccc2cc1-c1cc2ccccc2[nH]1)Nc1ccc(Cl)cc1`, the growth was 79.5% (inactive).

In the case of `Fc1cc(-c2nnc3sc(-c4ccc(Cl)cc4Cl)nn23)c(Cl)cc1Cl`, the growth is 74.8% (inactive).

Consider `OC(c1ccccc1)C(NC(Cc1ccccc1)c1ccccc1)c1ccccc1` (centres undefined), for which the growth was 78.7% (inactive).

In the case of `O=C(/C=C/c1ccc([N+](=O)[O-])o1)NNC(=O)c1cc2ccccc2cc1O`, the growth is 21% (inactive).

As for `CCCCCCCCCCCCCCCCCCOc1ccccc1CC(=O)OCC[N+](CC)(CC)CC`, the growth was -17.3% (active).

For `Cc1c(C(=O)NCCN2CCOCC2)cn2ncnc(Oc3ccc(NC(=O)Nc4ccc(Cl)c(C(F)(F)F)c4)cc3)c12`, the growth is 7.21% (active).

Consider `Cc1ccc2c(n1)C(=O)C(Cl)=C(Nc1ccccc1C(C)C)C2=O`, for which the growth was 30.3% (inactive).

As to `Nc1cc2c(cc1Br)-c1cc(Cl)ccc1C2=O`, the growth was 79.8% (inactive).

Take `Cc1nn(-c2ccccc2)c2c1N=c1s/c(=C\c3ccc(C(F)(F)F)cc3)c(=O)n1CN2`: the growth was 56.2% (inactive).

Regarding `COc1ccc2c(c1)/C(=C/c1sc(=S)n(Cc3ccco3)c1O)C=N2`, the growth was 56.5% (inactive).

As for `COc1nc2ccccc2cc1-c1nc2c(cnn2-c2ccccc2)c(=O)[nH]1`, the growth is 58.3% (inactive).

Consider `Cc1[nH]c(C(=O)Nc2ccc(C(=O)NCCN)cc2OC(C)C)c(Cl)c1Cl`, for which the growth was -27% (active).

For the compound `CC(C)c1cc(C(C)C)c(S(=O)(=O)Oc2ccc(NC(=O)c3ccc(Cl)cc3)cc2)c(C(C)C)c1`, the growth is 52.1% (inactive).

In the case of `O=S(=O)(Nc1ccc(-c2nc(-c3cccc(OCCN4CCOCC4)c3)c(-c3ccnc(Br)c3)[nH]2)cc1)c1ccccc1`, the growth is 36.8% (inactive).

Consider `COc1ccc(-c2cc3c4c(nc5ccccc5c4c2)CC(c2cc(OC)c(OC)c(OC)c2)O3)cc1` (centres undefined), for which the growth is 19.6% (inactive).

As to `COc1ccc(/C=N/Nc2cc(=O)[nH]c3ccc(Cl)cc23)cc1`, the growth was 71.3% (inactive).

On to `COc1ccc(S(=O)(=O)n2c3ccccc3n3ncc(-c4nnc(C)o4)c23)cc1`, for which the growth is 30.1% (inactive).

Regarding `CCc1cccc2c3c(sc12)C(c1ccc(Cl)cc1)C(C#N)=C(N)O3` (centres undefined), the growth is 31.6% (inactive).

Consider `Clc1ccc(C(/C=C/c2sc(Cl)nc2Cl)=N/Nc2cc(Cl)cc(Cl)c2)cc1`, for which the growth was 103% (inactive).

Take `NCCCNc1nc2ccccc2c2c(=O)c3cc(OC(F)(F)F)ccc3sc12`: the growth was -43.2% (active).

On to `Cc1cc(-c2cc(C)c(N)cc2C)c(C)cc1N`, for which the growth is 82.8% (inactive).

As for `O=C(Nc1ccc(F)cc1F)c1cc(F)ccc1O`, the growth is 10.8% (inactive).

The test system of another assay is RXF 393 renal. The description is as above. As to conditions: 10 µM unless noted.
With `NC1=NC(c2cccc(Br)c2)c2sc3ccc(Cl)cc3c2N1` (centres undefined), the growth was 110% (inactive).

Turning to `CCCCn1c(-c2ccc(-c3nc(-c4ccc(Cl)cc4)no3)cc2)nc(-c2ccccc2)c1-c1ccccc1`, the growth was 101% (inactive).

Turning to `CCc1ccccc1-n1c(N)c(C#N)c(-c2ccc(Cl)cc2)c(C#N)c1=O`, the growth was 113% (inactive).

`Cc1ccc(/C=N\NC(=O)c2[nH]c3ccc(F)cc3c2-c2ccccc2)cc1`: the growth is 47.6% (inactive).

`COc1ccc(/C=C/c2c(C(=O)/C=C/c3ccc(C(F)(F)F)cc3)c(C)nc3ccccc23)cc1`: the growth is -83.9% (active).

For the compound `Cc1c(C(=O)/C=C/Nc2c(Cl)cc(S(N)(=O)=O)cc2Cl)sc2nc3ccccc3n12`, the growth is 115% (inactive).

Turning to `CC(=O)N1N=C(c2ccc(Nc3nc(Nc4ccc(F)cc4)nc(Nc4ccc(Cl)cc4)n3)cc2)CC1c1ccc(Cl)cc1` (centres undefined), the growth was 88.8% (inactive).

`COc1ccccc1/C=C1\Oc2cc(OCCN3CCC(Cc4ccccc4)CC3)ccc2C1=O`: the growth is 69.9% (inactive).

For the compound `Cc1nc2ccccc2c(/C=C/c2ccccc2)c1C(=O)/C=C/c1ccc(C(F)(F)F)cc1`, the growth is -81.7% (active).

Take `Cc1[nH]c(C(=O)Nc2ccc(C(=O)N3CCNCC3)cc2OC(C)C)c(Cl)c1Cl`: the growth is 71.3% (inactive).

Take `CN1C(=O)N(C)C2Nn3c(s/c(=C\c4ccccc4)c3=O)=NC21` (centres undefined): the growth is 106% (inactive).

With `COc1ccc([C@H]2c3cc(OC)c(OC)cc3C=C(C=O)C2CO)cc1OC` (some centres undefined), the growth was -9.23% (active).

On to `O=c1n(Cc2ccc3ccccc3c2)ccn1Cc1ccc2ccccc2c1`, for which the growth is 96.4% (inactive).

For the compound `N/C(=N\c1nc2ccccc2s1)NC(=O)Nc1cccc2ccccc12`, the growth is -2.29% (active).

As for `O=C(N=c1oc2ccccc2cc1-c1cc2ccccc2[nH]1)Nc1ccc(Cl)cc1`, the growth is 116% (inactive).

On to `Fc1cc(-c2nnc3sc(-c4ccc(Cl)cc4Cl)nn23)c(Cl)cc1Cl`, for which the growth is 65.4% (inactive).

Take `CSc1ccc2c(c1)c(CCN)c(C)n2Cc1ccc(Cl)c(Cl)c1`: the growth is -82.5% (active).

`OC(c1ccccc1)C(NC(Cc1ccccc1)c1ccccc1)c1ccccc1` (centres undefined): the growth was 102% (inactive).

Take `O=C(/C=C/c1ccc([N+](=O)[O-])o1)NNC(=O)c1cc2ccccc2cc1O`: the growth was -20.8% (active).

Consider `CCCCCCCCCCCCCCCCCCOc1ccccc1CC(=O)OCC[N+](CC)(CC)CC`, for which the growth was -16.9% (active).

Regarding `Cc1c(C(=O)NCCN2CCOCC2)cn2ncnc(Oc3ccc(NC(=O)Nc4ccc(Cl)c(C(F)(F)F)c4)cc3)c12`, the growth is -26.8% (active).

Turning to `Cc1ccc2c(n1)C(=O)C(Cl)=C(Nc1ccccc1C(C)C)C2=O`, the growth was 83.6% (inactive).

Regarding `Nc1cc2c(cc1Br)-c1cc(Cl)ccc1C2=O`, the growth was 101% (inactive).

Turning to `Cc1nn(-c2ccccc2)c2c1N=c1s/c(=C\c3ccc(C(F)(F)F)cc3)c(=O)n1CN2`, the growth was 49.7% (inactive).

As for `COc1ccc2c(c1)/C(=C/c1sc(=S)n(Cc3ccco3)c1O)C=N2`, the growth was 48.7% (inactive).

In the case of `COc1nc2ccccc2cc1-c1nc2c(cnn2-c2ccccc2)c(=O)[nH]1`, the growth is 67.1% (inactive).

For `Cc1[nH]c(C(=O)Nc2ccc(C(=O)NCCN)cc2OC(C)C)c(Cl)c1Cl`, the growth was 83.5% (inactive).

In the case of `CC(C)c1cc(C(C)C)c(S(=O)(=O)Oc2ccc(NC(=O)c3ccc(Cl)cc3)cc2)c(C(C)C)c1`, the growth was 51.4% (inactive).

Regarding `CN1C(=O)CNC(=O)[C@H](NC(=O)c2nc3ccccc3cc2O)CSSC[C@H]1C(=O)NCCCc1nc2ccccc2cc1O`, the growth is 102% (inactive).

For the compound `O=S(=O)(Nc1ccc(-c2nc(-c3cccc(OCCN4CCOCC4)c3)c(-c3ccnc(Br)c3)[nH]2)cc1)c1ccccc1`, the growth is -15.1% (active).

Consider `COc1ccc(-c2cc3c4c(nc5ccccc5c4c2)CC(c2cc(OC)c(OC)c(OC)c2)O3)cc1` (centres undefined), for which the growth was -0.548% (active).

In the case of `COc1ccc(/C=N/Nc2cc(=O)[nH]c3ccc(Cl)cc23)cc1`, the growth is 85.6% (inactive).

Consider `COc1ccc(S(=O)(=O)n2c3ccccc3n3ncc(-c4nnc(C)o4)c23)cc1`, for which the growth was -22.2% (active).

On to `CCc1cccc2c3c(sc12)C(c1ccc(Cl)cc1)C(C#N)=C(N)O3` (centres undefined), for which the growth is -18.8% (active).

Consider `Clc1ccc(C(/C=C/c2sc(Cl)nc2Cl)=N/Nc2cc(Cl)cc(Cl)c2)cc1`, for which the growth was 110% (inactive).

As for `NCCCNc1nc2ccccc2c2c(=O)c3cc(OC(F)(F)F)ccc3sc12`, the growth is 60.7% (inactive).

For `Cc1cc(-c2cc(C)c(N)cc2C)c(C)cc1N`, the growth is 111% (inactive).

Consider `O=C(Nc1ccc(F)cc1F)c1cc(F)ccc1O`, for which the growth is 2.57% (active).
